TRHR enhancer: qHTS for Small Molecule Agonists and Allosteric Enhancers of Human TRH Receptor: Primary Screen for Enhancers | Thyrotropin-releasing hormone receptor (Homo sapiens), P34981 | TRHR cells, fluo-8 calcium fluorescence, EC20 TRH enhancement | enhancement, % at 2 µM | 360,000 tested, 0.66% active | AID 493056, 2011; in the data active means enhancement above about 30%
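Enhancer read-out: after compound pinning and an initial kinetic agonist-mode read, an EC20 of TRH (10 nM final) was injected and fluo-8 calcium signal (Ex 480/Em 530) followed at 1 s/cycle for 100 cycles in TRHR-expressing cells.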
TRHR ag: qHTS for Small Molecule Agonists and Allosteric Enhancers of Human TRH Receptor: Primary Screen for Agonists | Thyrotropin-releasing hormone receptor (Homo sapiens), P34981 | TRHR cells, calcium flux fluo-8, FDSS agonist mode | activation, % at 2 µM | 360,000 tested, 0.18% active | AID 493084, 2011
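Steps: seed TRHR cells overnight; add fluo-8 no-wash Ca dye, RT 30 min–1.5 h; record 10 s baseline; pin-transfer compounds; monitor fluorescence 1 cycle/s for the agonist window. Calcium increases flag candidate agonists.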
D1 antag: Antagonist of Human D 1 Dopamine Receptor: qHTS. D(1A) dopamine receptor (Homo sapiens), P21728. HEK293 TREx D1 cells, calcium flux, dopamine EC80; active compounds read low. activity change, negative = inhibition, % at 10 µM. 360,000 tested, 3.2% active. AID 504652, 2011; in the data active means activity change below about -30%
Target sequence (P21728 whole entry, looked up): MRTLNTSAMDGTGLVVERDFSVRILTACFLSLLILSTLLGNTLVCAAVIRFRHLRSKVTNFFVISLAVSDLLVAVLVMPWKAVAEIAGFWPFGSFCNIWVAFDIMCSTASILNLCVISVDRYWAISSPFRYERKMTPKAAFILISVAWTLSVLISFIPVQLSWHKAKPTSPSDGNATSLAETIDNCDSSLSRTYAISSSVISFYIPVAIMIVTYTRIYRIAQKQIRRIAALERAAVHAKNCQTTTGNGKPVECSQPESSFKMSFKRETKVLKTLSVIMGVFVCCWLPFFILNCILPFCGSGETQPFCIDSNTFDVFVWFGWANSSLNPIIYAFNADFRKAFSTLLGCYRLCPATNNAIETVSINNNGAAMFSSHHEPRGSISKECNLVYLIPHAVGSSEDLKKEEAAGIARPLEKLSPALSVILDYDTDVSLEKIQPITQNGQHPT
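Inducible Hek293 Trex D1 cells (tetracycline, overnight, 30 C). Calcium dye 30–90 min RT. Antagonist mode: EC80 dopamine added after 180 s compound read.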
D1 ag: Allosteric Agonists of the Human D1 Dopamine Receptor: qHTS | D(1A) dopamine receptor (Homo sapiens), P21728 | HEK293 T-REx D1 cells, calcium flux, agonist mode | activation, % at 2 µM | 360,000 tested, 1% active | AID 504660, 2011
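Inducible HEK293 T-REx D1 cells, force-coupled to calcium signalling, were plated at 4000 cells/well with tetracycline and held overnight at 30 C. After no-wash calcium dye loading, compound-evoked calcium rise over 180 s flagged agonists.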
D1 PAM: Potentiators of Human D1 Dopamine Receptor: qHTS; HEK293 TREx D1 cells, calcium flux, dopamine EC20 potentiation; D(1A) dopamine receptor (Homo sapiens), P21728; potentiation, % at 10 µM; 360,000 tested, 0.036% active; in the data active means potentiation above about 30%
A number is an active result; – = inactive; · = no result given; ! = not confirmed by another sample. Most compounds without a hit are left out; they make up all but 4.7% or so of the library. Unless noted, no stated cut-off is given here; in the data, active means activation above about 30%; inactive means the rest.

SMILES	TRHR enhancer	TRHR ag	D1 antag	D1 ag	D1 PAM
O=C(O)C1CCN(c2ccc(S(=O)(=O)N3CCOCC3)cc2[N+](=O)[O-])CC1	–	–	–	–	–
O=C(Nc1ccccc1)c1cc(N2CCOCC2)nc2ccccc12	–	–	-55.4	–	–
CCOc1ccc(C(=O)NCC(c2ccc3c(c2)OCO3)N2CCN(c3ccc(F)cc3)CC2)cc1 (configuration not stated)	–	–	–	–	–
COc1cccc(CCN2CCC(CNS(=O)(=O)c3cc(-c4cc(C)no4)ccc3C)CC2)c1	–	–	-55	–	–
COC(=O)c1ccc2c(=O)n(CCCCCC(=O)NCCc3ccc(Cl)cc3)c(=O)[nH]c2c1	–	–	–	–	–
O=C(COC(=O)c1ccc(S(=O)(=O)NCc2ccco2)cc1)c1ccccc1	–	–	–	–	–
O=C(NCc1ccc(F)cc1Cl)c1ccc(CSCc2ccccc2Cl)o1	–	–	–	–	–
C/C(=N\Nc1ccc([N+](=O)[O-])cc1)c1ccc(N2CCOCC2)cc1	–	–	–	38.9	–
O=C(NCc1ccc2c(c1)CCN2C(=O)c1ccncc1)c1cccc(F)c1	–	–	–	–	–
CCCC(=O)N1CC(=O)Nc2ccc(Cl)cc2C1c1ccccc1 (configuration not stated)	–	–	–	–	–
CCOc1ccc(N(C(=O)c2ccccc2F)S(=O)(=O)c2ccc3c(c2)n(C)c(=O)n3C)cc1	–	–	–	–	–
Cc1cccc(NC(=O)CSc2nc3n[nH]c(C)c3c(=N)n2-c2cccc(Cl)c2)c1	–	–	-35	–	–
Cc1cc(OCCN2CCOCC2)ccc1[N+](=O)[O-]	–	–	–	–	–
CN(C)CCCN(C(=O)c1ccc(S(=O)(=O)N2CCOCC2)cc1)c1nc2cc3c(cc2s1)OCO3	–	–	–	–	–
Cc1sc2ncn(CC(=O)N3CCN(c4cccc(Cl)c4)CC3)c(=O)c2c1S(=O)(=O)N1CCC(C)CC1	–	–	–	–	–
COc1ccc(OCCSc2nc(C)c(Cc3ccccc3)c(=O)[nH]2)cc1	–	–	-39!	–	–
Cc1ccc(S(=O)(=O)NCC(=O)N(CC(=O)NCc2ccco2)C2CCCC2)cc1	–	–	-38	–	–
Cc1cccc(NC(=O)c2ccc3nc(CCc4ccccc4)oc3c2)c1C	–	–	–	–	–
CC(C)c1ccc(NC(=O)CN(Cc2ccccc2)S(C)(=O)=O)cc1	–	–	–	42	–
O=[N+]([O-])c1cc2c(c(CSc3nnnn3-c3ccc(O)cc3)c1)OCOC2	–	–	-33	–	–
O=C(Nc1ccc(Oc2ccc(C(F)(F)F)cn2)c(Cl)c1)C1CC1	–	–	-32	–	–
O=C(Nc1nnc(-c2ccc3c(c2)CCCC3)o1)C1CCCCC1	–	–	-46	–	–
CCc1ccc(NC(=O)NCC2CCN(Cc3cccc(Cl)c3)CC2)cc1	–	–	-36.5	36.2	–
CC(=O)N(/N=C1\Sc2ccccc2C1=O)c1ccccc1C	–	–	–	–	–
O=[N+]([O-])c1ccccc1OCCN1CCOCC1	–	–	–	–	–
SMILES	TRHR enhancer	TRHR ag	D1 antag	D1 ag	D1 PAM
COc1cccc(NC(=O)CN(C)C(=O)c2ccc(OCc3ccccc3)c(OC)c2)c1	–	–	–	–	–
Cc1nc2ccccn2c1C(=O)N/N=C/c1cc(C)n(-c2ccc(Br)cc2)c1C	–	–	-47.4	–	–
Cc1ccc(OCCn2c(C)c(/C=N/n3cnnc3)c3ccccc32)cc1	–	–	-33.6	–	–
Cc1cc(C)cc(OCC(=O)NCc2nc(-c3ccccc3)no2)c1	–	–	-58	–	–
CCc1ccc(-c2cc(C)no2)cc1S(=O)(=O)N1CCC(C)CC1	–	–	–	–	–
O=C1CCC(=O)N1CN(Cc1ccco1)CN1C(=O)CCC1=O	–	–	-77	–	–
O=C(CN(C(=O)CNS(=O)(=O)c1ccc(F)cc1)c1ccccc1)NCc1ccco1	–	–	–	–	–
COc1cccc(CNc2ncnc3c2nnn3C)c1	–	–	·	–	–
Cc1cccc(N=Nc2ccc(O)c3ncccc23)c1	–	–	–	–	–
Cc1ccc(C)c(OCCCCn2cnc3ccccc3c2=O)c1	–	–	–	39	–
CCCc1cc(=O)[nH]c(SCC(=O)c2[nH]c(C)c(C(=O)OCC)c2C)n1	31.3	–	–	–	–
O=[N+]([O-])c1cccc(N/N=C/c2cccc3ccccc23)c1	–	–	–	–	–
COc1ccc(CN2C(=O)CC(Cc3cc(C)cc(C)c3)C2=O)cc1OC (configuration not stated)	–	–	-42.8	–	–
O=C(Cc1ccccc1)Nc1sc2c(c1C(=O)Nc1ccc(Cl)cc1)CCOC2	–	–	–	–	–
CCc1ccc(NC(=S)N2CCCC2)cc1	–	–	–	–	–
CC(c1ccccc1)C1CC(=O)N(CC(=O)O)C1=O (configuration not stated)	–	–	-32	–	–
CC(=O)c1nc(N2C(=O)CC(Cc3cccc(C)c3)C2=O)sc1C (configuration not stated)	–	–	-53.2	–	–
CC(C)n1cc(CN2CCCC(C(=O)Nc3cccc(-c4cc5ccccc5[nH]4)c3)C2)cn1 (configuration not stated)	–	–	-31	30	–
CC(C)(c1ccccc1)c1ccc(OCCCN2CCNCC2)cc1	–	–	–	59	–
COc1cccc(OCc2cc(C(=O)N(C)C3CCOCC3)no2)c1	–	–	-56	–	–
CCC(=O)Nc1cccc(-c2cn3c(C)csc3n2)c1	–	–	–	–	–
Cc1ccnc(NS(=O)(=O)c2ccc(NS(=O)(=O)c3ccc(Br)cc3)cc2)n1	–	–	–	–	–
CCCCCc1cc(=O)oc2c(C(CCN(CC)CC)c3ccc(OC)cc3)c(OC)cc(OC)c12 (configuration not stated)	–	–	-39	40	–
COc1cc(C2/C(=C(\O)c3ccc4c(c3)OCCO4)C(=O)C(=O)N2Cc2ccco2)cc(OC)c1OC (configuration not stated)	–	–	-33.1	–	–
CCn1c(CN2CCC(C)CC2)nc2cc(NC(=O)COc3ccc([N+](=O)[O-])cc3)ccc21	–	–	–	–	–
CCOC(=O)C1(CCOc2ccccc2)CCN(CC(O)CO)CC1 (configuration not stated)	–	–	–	–	–
CC1CN(C2CCN(C(=O)c3ccccc3)CC2)CC(C)O1 (configuration not stated)	–	–	-31.2	–	–
CCc1ccc(N2CCn3c2nc2c3c(=O)n(Cc3ccc(F)cc3)c(=O)n2C)cc1	–	–	-46	–	–
